This is an account of results in PubChem BioAssay (NCATS).

Molecules are shown by their SMILES. Values without a mark were called inactive. Inconclusive results are not listed. The source made the active and inactive calls. Unless noted, calls follow the shape of the dose curve; as a rule, active = well fitted curve in the direction sought with a large enough effect; inconclusive = small, poorly fitted or top-dose-only effect, or another doubt; inactive = no such curve, though single readings can be large; an effect the other way counts as inactive or inconclusive.

Test [1] can be described thus: Stat Signaling Pathway (AID 446; active = well fitted curve in either direction with a large enough effect, not every such curve was filed as active;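 also: ME-180 cervical cancer cells given 40 pM IL-6 alongside compound; SIE-controlled beta-lactamase reporter measured as 460/530 nm FRET emission ratio; % is scaled to controls: 0 for no effect and ±100 for the full control effect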). As to conditions: ME-180 (cervical carcinoma) SIE beta-lactamase reporter, IL-6 stimulated, 5 h; series mostly up to 17.2 µM. An outline of the steps:
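Emission at 460 and 530 nm (excitation 405 nm) reports SIE-controlled beta-lactamase in ME-180 cells. Cells received compound with 40 pM IL-6 for 5 hrs at 37 C; data scaled between 300 pM IL-6 and 125 nM JAK-inhibitor controls.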

The target of test [2] is Cytochrome P450 3A4 (Homo sapiens) (UniProt P08684). The experiment in a line: qHTS Assay for Activators of Cytochrome P450 3A4 (AID 885). Also: nearly all actives have a fitted effect of over 65% in size. As to conditions: recombinant CYP3A4, Luciferin-PPXE luminescence, 60 min; series mostly up to 57.1 µM. In short, it runs like this:
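Activators are scored by enhanced luminescence from CYP3A4 conversion of luciferin-PPXE (25uM, equal to KM) to luciferin, after 60 min at RT with an NADPH-regenerating system.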
(In general: In qHTS, concentration-response curves come from the screen itself.)

Another test relates to 7G8. Nature of the test: qHTS profiling for inhibitors of Plasmodium falciparum proliferation (AID 504749). Also: nearly all actives have a fitted effect of over 60% in size. Also: potency is read from the fitted curve at half-maximal effect. Conditions: P. falciparum in erythrocytes, SYBR Green DNA, 72 h; series mostly up to 12.8 µM. An outline of the steps:
(§1)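 Fluorescence of SYBR Green-bound parasite DNA, read at 485/535 nm, served as the growth measure. Infected erythrocytes were cultured with compound 72 h; artemisinin (0.29 uM) and DMSO wells defined the normalization range.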

The subject of another test is CP203. The description is as above. As to conditions: P. falciparum in erythrocytes, SYBR Green DNA, 72 h; series mostly up to 12.8 µM. In short, it runs like this: as §1
The test system of the next test is CP215. The test is described as above. Conditions: P. falciparum in erythrocytes, SYBR Green DNA, 72 h; series mostly up to 12.8 µM. An outline of the steps: as §1
A further test has as its system CP260. Described as above. Conditions: P. falciparum in erythrocytes, SYBR Green DNA, 72 h; series mostly up to 12.8 µM. In short, it runs like this:
as §1

The next test concerns CP335. The description is as above. Conditions: P. falciparum in erythrocytes, SYBR Green DNA, 72 h; series mostly up to 12.8 µM. An outline of the steps: as §1
The next test relates to DFO2036. The description is as above. As to conditions: P. falciparum in erythrocytes, SYBR Green DNA, 72 h; series mostly up to 12.8 µM. An outline of the steps: as §1
Another test relates to DIV17. The description is as above. As to conditions: P. falciparum in erythrocytes, SYBR Green DNA, 72 h; series mostly up to 12.8 µM. In short, it runs like this:
as §1

For a further test, the system named is GB4. Described as above. Conditions: P. falciparum in erythrocytes, SYBR Green DNA, 72 h; series mostly up to 12.8 µM. An outline of the steps: as §1
A further test deals with ICS. Described as above. As to conditions: P. falciparum in erythrocytes, SYBR Green DNA, 72 h; series mostly up to 12.8 µM. In short, it runs like this:
as §1

The next test relates to W2. Described as above. As to conditions: P. falciparum in erythrocytes, SYBR Green DNA, 72 h; series mostly up to 12.8 µM. In short, it runs like this:
as §1

Test [3] in a line: NFAT Signaling Pathway (AID 444; active = well fitted curve in either direction with a large enough effect, not every such curve was filed as active;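 also: carbachol stimulus at about its EC50 of 1 µM final; % is scaled to controls: 0 for no effect and ±100 for the full control effect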). Conditions: Jurkat NFAT-bla M1, carbachol, beta-lactamase ratio, 5 h; at 17.2 µM (top of the series) unless noted. In short, it runs like this: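 Jurkat cells carrying an NFAT-driven β-lactamase reporter and co-transfected muscarinic M1 receptor were treated with compound plus carbachol (1 uM final, an EC50 level) for 5 h at 37 °C. CCF4 loading followed for 1 h at RT; 460/530 nm ratio gave %activity.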

The nature of test [4]: S16 Schwann cell viability assay (CellTiter-Glo assay) (AID 624031).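 Also: native untransfected S16 rat Schwann cells; plate controls were DMSO-treated cells for no effect and cell-free wells for full effect; nearly all actives have a fitted effect of over 70% in size.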 As to conditions: S16 rat Schwann cells viability, 24 h; series mostly up to 25.7 µM. In short, it runs like this: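 Counter-screen for cytotoxicity: parental S16 rat Schwann cells lacking the PMP22 reporters, treated 24 h with compound, viability from cellular ATP by CellTiter-Glo luminescence, normalized to DMSO (0%) and no-cell wells.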
On the technique in general: In ATP-based viability assays light output follows the ATP content of the culture.

The nature of test [5]: S16 Schwann cell PMP22 intronic element firefly luciferase assay (AID 624032). Also: nearly all actives have a fitted effect of over 30% in size. Also: potency is read from the fitted curve at half-maximal effect.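 As to activity change, negative = inhibition: plate controls were DMSO for no effect and PTC124 positive control mean for full effect.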 As to conditions: S16 rat Schwann cells, PMP22 element FLuc, 24 h; series mostly up to 25.7 µM. An outline of the steps:
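Rat S16 Schwann cells stably carrying a PMP22 intronic element-driven Fluc reporter were seeded overnight, then exposed to compounds for 24 h at 37 °C. Luminescence was normalized to PTC124 (positive control) and DMSO (0% activity).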

In test [6] the target is Cytochrome P450 2C9 (Homo sapiens) (UniProt P11712). Nature of the test: qHTS Assay for Inhibitors and Substrates of Cytochrome P450 2C9 (AID 883). Also: nearly all actives have a fitted effect of over 60% in size. Also: potency is read from the fitted curve at half-maximal effect. As to activity change, negative = inhibition: % is scaled to controls: 0 for no effect and ±100 for the full control effect. Conditions: recombinant CYP2C9, luciferin-H luminescence, 60 min; series mostly up to 25.6 µM. In short, it runs like this: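 A luminogenic readout tracked human CYP2C9 (10nM) converting deoxyluciferin (100uM, at KM) in 25mM KPO4 during 60 min at 37C with regenerated NADPH. Values normalized to 57uM sulphaphenazole as complete inhibition.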
Chain of Cytochrome P450 2C9 (Homo sapiens) (P11712 whole entry, looked up): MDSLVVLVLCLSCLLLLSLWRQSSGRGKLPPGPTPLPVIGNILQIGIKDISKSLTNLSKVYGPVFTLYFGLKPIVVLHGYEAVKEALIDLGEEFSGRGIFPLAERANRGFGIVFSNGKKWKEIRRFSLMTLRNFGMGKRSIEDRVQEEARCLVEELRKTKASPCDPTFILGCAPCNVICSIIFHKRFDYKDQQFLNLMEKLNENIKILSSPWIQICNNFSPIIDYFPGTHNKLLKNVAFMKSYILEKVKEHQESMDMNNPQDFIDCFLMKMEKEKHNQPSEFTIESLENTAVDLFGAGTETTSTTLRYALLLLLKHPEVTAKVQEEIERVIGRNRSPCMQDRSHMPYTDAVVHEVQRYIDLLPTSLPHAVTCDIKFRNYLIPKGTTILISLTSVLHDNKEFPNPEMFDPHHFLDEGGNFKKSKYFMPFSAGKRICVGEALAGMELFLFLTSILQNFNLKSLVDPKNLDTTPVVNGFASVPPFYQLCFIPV

In test [7] the target is Cytochrome P450 3A4 (Homo sapiens) (UniProt P08684). The experiment in a line: qHTS Assay for Inhibitors and Substrates of Cytochrome P450 3A4 (AID 884). Also: % is scaled to controls: 0 for no effect and ±100 for the full control effect; nearly all actives have a fitted effect of over 50% in size. Conditions: recombinant CYP3A4, Luciferin-PPXE luminescence; series mostly up to 57.1 µM. In short, it runs like this:
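Luminescent readout of luciferin produced by CYP3A4 (20 nM) dealkylation of Luciferin-PPXE, 25 uM (its KM). NADPH-driven reaction ran 60 min at RT after 10 min compound preincubation; data scaled to 57 uM ketoconazole as 100% inhibition.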

Test [8] has as its target Cytochrome P450 2D6 (Homo sapiens) (UniProt P10635). The experiment in a line: qHTS Assay for Inhibitors and Substrates of Cytochrome P450 2D6 (AID 891).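 Also: luciferin methyl ether substrate demethylated by CYP2D6 with NADPH regeneration; % is scaled to controls: 0 for no effect and ±100 for the full control effect; nearly all actives have a fitted effect of over 60% in size.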 As to conditions: recombinant CYP2D6, luciferin-ME EGE luminescence; series mostly up to 57.1 µM. In short, it runs like this:
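Luminescent read-out of luciferin formed by 5 nM human CYP2D6 demethylating 30 uM Luciferin-ME EGE (Km level) over 60 min at room temperature after NADPH regeneration addition. Data normalized to full inhibition by 1.43 uM quinidine.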

A short description of test [9]: Confirmation and Secondary Assay for Modulators of Hemoglobin Beta Chain Splicing at IVS2 654 locus (AID 910).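 Also: per-well total GFP intensity by laser scanning cytometry after 2-day treatment; % of control where 0% means no effect.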 Conditions: HeLa EGFP-654 splicing reporter, GFP fluorescence, 48 h; series mostly up to 46.1 µM. An outline of the steps:
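HeLa cells stably carrying EGFP interrupted by mutant beta-globin IVS2-654 intron (CMV-driven) were treated with compound for 2 days at 37C; corrected splicing was scored as total peak GFP intensity per well (488 nm excitation, 500-520 nm emission).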

Test [10] can be described thus: Confirmation and Secondary Assay for Modulators of Hemoglobin Beta Chain Splicing at IVS2 705 locus (AID 930).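 Also: HeLa cells stably expressing the EGFP-705 splicing reporter; GFP fluorescence per well restored by corrected splicing of the IVS2-705 intron in EGFP; % of control where 0% means no effect.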 Conditions: HeLa EGFP-705 splicing reporter, GFP fluorescence, 48 h; series mostly up to 46.1 µM. In short, it runs like this:
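First, HeLa EGFP-705 cells are seeded at 500/well in Optimem with 2% FCS and left overnight. Next, compound or DMSO is added for 2 days. Finally wells are laser-scanned and total peak GFP intensity scored.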

Chain of Cytochrome P450 3A4 (Homo sapiens) (P08684 whole entry, looked up): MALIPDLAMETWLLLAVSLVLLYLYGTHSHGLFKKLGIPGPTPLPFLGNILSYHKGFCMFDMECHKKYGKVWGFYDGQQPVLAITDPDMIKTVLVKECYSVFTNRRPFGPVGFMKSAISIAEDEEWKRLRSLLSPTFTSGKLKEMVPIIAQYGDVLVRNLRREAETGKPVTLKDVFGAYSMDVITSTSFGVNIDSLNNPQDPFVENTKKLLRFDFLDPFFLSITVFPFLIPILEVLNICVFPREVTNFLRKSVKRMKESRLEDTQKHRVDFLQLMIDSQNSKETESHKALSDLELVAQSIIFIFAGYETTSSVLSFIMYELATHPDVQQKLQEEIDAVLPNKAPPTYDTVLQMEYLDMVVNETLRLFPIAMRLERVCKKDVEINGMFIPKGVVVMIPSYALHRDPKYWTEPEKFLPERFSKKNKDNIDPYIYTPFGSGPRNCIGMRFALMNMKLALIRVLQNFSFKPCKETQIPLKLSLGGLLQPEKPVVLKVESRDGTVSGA
Chain of Cytochrome P450 2D6 (Homo sapiens) (P10635 whole entry, looked up): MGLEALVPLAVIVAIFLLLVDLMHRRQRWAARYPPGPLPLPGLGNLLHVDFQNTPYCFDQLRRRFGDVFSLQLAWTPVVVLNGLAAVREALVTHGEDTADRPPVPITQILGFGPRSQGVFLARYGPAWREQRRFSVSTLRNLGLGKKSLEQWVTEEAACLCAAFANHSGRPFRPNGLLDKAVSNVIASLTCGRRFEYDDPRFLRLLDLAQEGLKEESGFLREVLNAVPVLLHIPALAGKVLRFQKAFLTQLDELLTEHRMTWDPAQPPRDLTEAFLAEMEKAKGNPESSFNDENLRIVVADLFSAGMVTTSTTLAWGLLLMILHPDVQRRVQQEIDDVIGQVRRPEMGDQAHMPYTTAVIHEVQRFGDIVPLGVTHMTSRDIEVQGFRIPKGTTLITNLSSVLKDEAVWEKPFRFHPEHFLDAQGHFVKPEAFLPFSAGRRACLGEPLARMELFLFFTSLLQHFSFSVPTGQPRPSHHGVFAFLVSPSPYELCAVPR

Turning to `COc1cc(N[C@@H](C)CCCN)c2ncccc2c1`, in test [1], the outcome was inactive. Also, the Potency result in test [2] was “inactive”. In addition, the Potency in the test with 7G8 was 316 nM (active); in the test with CP203, 3610 nM (active); in the test with CP215, 3610 nM (active); in the test with CP260, 1410 nM (active); with CP335, 4050 nM (active); with DFO2036, 3550 nM (active). Also, the Potency with DIV17 was 642 nM (active); with GB4 it was 809 nM (active); with ICS, 708 nM (active); with W2, 2030 nM (active).
Turning to `N[C@H](Cc1cc(I)c(Oc2cc(I)c(O)c(I)c2)c(I)c1)C(=O)O`, the activity change, negative = inhibition in test [3] is -8.92%. The molecule was classed as inactive in [1].
For the molecule `C1CCN2C[C@@H]3C[C@@H](CN4CCCC[C@H]34)[C@H]2C1`, the activity change, negative = inhibition in test [3] was -16.7%. Also, the result in [1] and in test [4] was inactive. Further, the Potency result (in test [5]; in the test with 7G8; with CP203; in the test on CP260; in the test with CP335; in the test on DIV17) was “inactive” throughout. Besides, the Potency entry with GB4 and with ICS was “inactive” throughout.
As for `Cc1cc2ccc(=O)oc2cc1OC[C@@H](O)C(C)(C)O`, the Potency entry in test [6], in [7] and in test [8] was “inactive” in each case.
Take `CC/C=C\C[C@H]1C(=O)CC[C@@H]1CC(=O)O`: the Potency entry in test [6], in test [7] and in test [8] was “inactive” each time.
Turning to `C[C@@H](C(=O)O)c1ccc(N2Cc3ccccc3C2=O)cc1`, in test [3], the activity change, negative = inhibition is 11.8%. In addition, in test [1], the molecule was classed as inactive. The Potency result in test [6] is “inactive”.
`C=Cc1c(C)c2cc3nc(cc4[nH]c(cc5nc(cc1[nH]2)C(C)=C5CCC(=O)O)c(CCC(=O)OC)c4C)[C@@]1(C)C3=CC=C(C(=O)OC)[C@H]1C(=O)OC` (tested in a mixture with another compound): the Potency in [6] was 1260 nM (active); with 7G8, 355 nM (active); in the test on CP260 it was 2510 nM (active); in the test with CP335 it was 3790 nM (active); in the test with DFO2036 it was 11200 nM (active); with DIV17, 7570 nM (active). Also, the Potency is 12000 nM (active) with GB4, 501 nM (active) in the test with ICS and 1690 nM (active) in the test on W2. Further, the Potency result in [2] was “inactive”. Further, in test [4], the outcome was inactive.
Take `C/C1=C2N=C(/C=C3N=C(/C(C)=C4\[N-]C(C)(C5N=C1C(C)(CCC(=O)NCC(C)OP(=O)([O-])O[C@H]1C(O)C(n6cnc7cc(C)c(C)cc76)O[C@@H]1CO)C5CC(N)=O)C(C)(CC(N)=O)C4CCC(N)=O)C(C)(CC(N)=O)C\3CCC(N)=O)C(C)(C)C/2CCC(N)=O.[CH2-]C1OC(n2cnc3c(N)ncnc32)C(O)C1O.[Co]` (some centres undefined): the Potency result (in test [2]; in test [9]; in test [10]; with 7G8; with CP203; with CP215) was “inactive” throughout. Moreover, the Potency entry in the test on CP260, with CP335, in the test on DFO2036, with DIV17 and with GB4 was “inactive” in each case. For the same molecule, in test [4], the call was inactive. Also, in test [5], the Potency was 14400 nM (active).
In the case of `CC1C2CCC3C4CC=C5CC(N(C)C)CC[C@@]5(C)C4CC[C@@]32CN1C` (some centres undefined), the Potency entry (in [7]; in [9]; in test [10]; with CP203; with CP215; in the test with CP335) was “inactive” in each case. Further, the Potency entry in the test with DFO2036, in the test on DIV17, with GB4 and in the test on ICS was “inactive” throughout. The call in test [4] was inactive.
